Experiment [1] in a line: compound effects on differentiated 3T3-L1 adipocyte viability – cell-based, 3T3-L1 adipocytes, calcein-AM fluorescence, 48 h, basal, profiling panel (AID 1163). As to conditions: 3T3-L1 adipocytes viability, higher = more signal.
Experiment [2] in a line: compound effects on hepatocellular carcinoma cell viability – HepG2, calcein-AM fluorescence, 48 h, basal, profiling panel (AID 1164). As to conditions: higher = more signal.
A short description of experiment [3]: compound effects on multiple myeloma cell viability – MM1S, calcein-AM fluorescence, 48 h, basal, profiling panel (AID 1165). As to conditions: higher = more signal.
A short description of experiment [4]: calcein-AM signal in unstimulated myeloma cells – cell-based, calcein-AM fluorescence, 48 h, PK04 Diversity Set, profiling panel (AID 1166).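 Further: cells grown under basal conditions without added stimulus.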 To be noted: RPMI8226 myeloma viability, higher = more signal.
Experiment [5] in a line: JC-1 mitochondrial signal, unstimulated HepG2 cells – cell-based, JC-1 fluorescence, 24 h, 100 nL compound, profiling panel (AID 1167). As to conditions: HepG2 mitochondrial potential, higher = more signal.
Experiment [6] is described as follows: JC-1 mitochondrial signal, unstimulated adipocytes – cell-based, JC-1 fluorescence, 3T3-L1 adipocytes, 24 h, 100 nL compound, profiling panel (AID 1168). As to conditions: JC-1 mitochondrial fluorescence, higher = more signal, called active from +8 up or from −8 down.
Experiment [7] can be described thus: JC-1 mitochondrial signal, unstimulated myeloma cells – cell-based, JC-1 fluorescence, RPMI8226, 24 h, 100 nL compound, profiling panel (AID 1169). As to conditions: JC-1 mitochondrial potential fluorescence, higher = more signal.
The nature of experiment [8]: JC-1 mitochondrial signal, unstimulated MM1S myeloma – cell-based, JC-1 fluorescence, 24 h, 100 nL compound, profiling panel (AID 1170). To be noted: MM1S mitochondrial potential, higher = more signal.
The nature of experiment [9]: resazurin metabolic signal in A549 cells – cell-based, resazurin fluorescence, 24 h, PK04 Diversity Set, profiling panel (AID 1171). As to conditions: A549 viability, higher = more signal, called active from +8 up or from −8 down. For orientation: The colour change of resazurin is a common sign of viable cells or microbes.
Experiment [10] in a line: resazurin metabolic signal in HepG2 cells – cell-based, resazurin fluorescence, 24 h, PK04 Diversity Set, profiling panel (AID 1172). As to conditions: HepG2 viability, higher = more signal.
A short description of experiment [11]: budding yeast growth changes without added modifier – OD600, strain BY4716, 24 h, basal condition, primary screen (AID 1173). As to conditions: S. cerevisiae BY4716 growth, OD600, 24 h; higher = more signal, called active from +8 up or from −8 down.
Experiment [12] is described as follows: viability profiling in MM1S myeloma cells – cell-based, resazurin fluorescence, basal, 24 h, PK04 Diversity Set, profiling panel (AID 1174). As to conditions: higher = more signal, called active from +8 up or from −8 down.
Experiment [13] deals with Dihydroorotate dehydrogenase (quinone), mitochondrial (Plasmodium falciparum (isolate 3D7)) (UniProt Q08210). Nature of the experiment: inhibition of P. falciparum DHODH – biochemical, C-terminal His tag, absorbance 600 nm, primary screen (AID 1175).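 Further: recombinant parasite enzyme with a five histidine tag at its C terminus.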 To be noted: PfDHODH enzyme, DCIP absorbance 600 nm; higher = more signal, called active from +8 up or from −8 down.
Experiment [14] can be described thus: growth modulation of vineyard yeast isolate – strain RM11-1a, OD600, basal, 24 h, primary screen (AID 1177).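 Further: cultures grown under basal conditions with no added stressor.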 To be noted: S. cerevisiae RM11-1a growth, OD600, 24 h; higher = more signal, called active from +8 up or from −8 down.
Experiment [15] in a line: growth of efflux-deficient E. coli DRC39 – strain DRC39, OD650, 24 h, E. coli filamentation inducers, primary screen (AID 1178).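 Further: growth measured as culture turbidity by optical density at 650 nm.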 To be noted: E. coli DRC39 acrAB, higher = more signal, called active from +8 up or from −8 down.
A short description of experiment [16]: growth of efflux-deficient E. coli DRC39 – strain DRC39, OD650, 48 h, E. coli filamentation inducers, primary screen (AID 1179).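 Further: screen aims at cell division blockers that make cells filament.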 To be noted: E. coli DRC39 delta-acrAB growth, higher = more signal, called active from +8 up or from −8 down.
Experiment [17] in a line: viability profiling in RPMI8226 myeloma cells – cell-based, resazurin fluorescence, basal, 24 h, PK04 Diversity Set, profiling panel (AID 1180).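 Further: RPMI8826 multiple myeloma cell line at 5000 cells per well.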 To be noted: higher = more signal.
Experiment [18] deals with E3 ubiquitin-protein ligase XIAP (Homo sapiens) (UniProt P98170). Nature of the experiment: small molecules binding XIAP protein – biophysical, small-molecule microarray, fluorescence 635 nm, primary screen (AID 1181).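 Further: score merges 667 nm emission and signal to noise over triplicate slides.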 As to conditions: higher = more signal.
Experiment [19] deals with XIP peptide (Xip251-270) binding. The experiment can be described thus: XIP fragment 251-270 binding compounds – biochemical, small-molecule microarray, fluorescence 635/667 nm, 0.1 µg/mL protein, primary screen (AID 1182). As to conditions: fluorescent protein binding, 635 nm, higher = more signal, called active from +8 up or from −8 down.
The test system of a further experiment is XIP peptide (Xip251-270). Nature of the experiment: compounds binding XIP fragment 251-270 – biochemical, small-molecule microarray, fluorescence 635/667 nm, 0.5 µg/mL protein, primary screen (AID 1183). To be noted: fluorescence 635 nm, higher = more signal.

Calls of active or inactive are those of the source.

Chain of Dihydroorotate dehydrogenase (quinone), mitochondrial (Plasmodium falciparum (isolate 3D7)) (Q08210 whole entry, looked up): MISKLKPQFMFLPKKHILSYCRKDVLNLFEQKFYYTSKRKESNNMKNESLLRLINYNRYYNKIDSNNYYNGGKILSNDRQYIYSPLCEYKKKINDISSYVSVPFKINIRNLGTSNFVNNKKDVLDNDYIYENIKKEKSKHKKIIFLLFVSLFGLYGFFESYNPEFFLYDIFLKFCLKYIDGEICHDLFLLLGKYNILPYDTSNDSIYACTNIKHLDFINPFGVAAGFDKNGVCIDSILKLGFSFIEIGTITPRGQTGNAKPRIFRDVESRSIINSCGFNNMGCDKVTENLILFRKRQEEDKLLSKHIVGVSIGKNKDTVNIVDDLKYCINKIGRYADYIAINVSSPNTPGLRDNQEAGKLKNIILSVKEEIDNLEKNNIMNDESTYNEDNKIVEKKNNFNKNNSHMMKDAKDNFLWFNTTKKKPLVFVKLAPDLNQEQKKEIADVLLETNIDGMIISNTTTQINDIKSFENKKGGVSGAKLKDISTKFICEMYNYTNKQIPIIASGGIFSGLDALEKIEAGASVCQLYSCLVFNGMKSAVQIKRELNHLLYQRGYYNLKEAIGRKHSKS
Chain of E3 ubiquitin-protein ligase XIAP (Homo sapiens) (P98170 whole entry, looked up, the tested form may be a part): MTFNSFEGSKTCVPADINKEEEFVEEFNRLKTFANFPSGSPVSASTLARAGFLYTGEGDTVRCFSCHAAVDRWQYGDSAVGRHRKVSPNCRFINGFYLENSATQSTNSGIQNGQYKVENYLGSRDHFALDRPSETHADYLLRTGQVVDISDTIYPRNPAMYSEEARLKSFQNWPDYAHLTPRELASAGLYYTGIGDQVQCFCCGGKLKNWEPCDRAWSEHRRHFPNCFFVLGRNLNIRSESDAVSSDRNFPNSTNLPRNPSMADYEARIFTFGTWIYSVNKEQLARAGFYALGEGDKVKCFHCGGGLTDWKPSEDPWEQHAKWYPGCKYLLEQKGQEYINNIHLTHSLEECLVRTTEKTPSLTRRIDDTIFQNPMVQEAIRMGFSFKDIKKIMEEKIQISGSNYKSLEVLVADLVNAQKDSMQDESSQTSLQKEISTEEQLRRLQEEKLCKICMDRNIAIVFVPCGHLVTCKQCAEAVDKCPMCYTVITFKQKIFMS

As to `COc1ccc(C#Cc2ccc3c(c2)[C@]2(C(=O)N3)[C@H](c3ccc(O)cc3)N3[C@H](c4ccccc4)[C@H](c4ccccc4)OC(=O)[C@H]3[C@@H]2C(N)=O)cc1`, the z-score in experiment [1] was 1.39; in [2], -4.79; in experiment [3], -3.41; in experiment [4], -4.61; in experiment [5], -2.81; in experiment [6], -0.0696 (inactive). In addition, the z-score is -1.32 in experiment [7]; -1.66 in [8]; -1.62 (inactive) in experiment [9]; -0.424 in experiment [10]; -0.379 (inactive) in experiment [11]; -6.51 (inactive) in [12]. Moreover, the z-score in experiment [14] is 1.47 (inactive); in [15] it was 0.277 (inactive); in experiment [16], 0.464 (inactive); in experiment [17], -6.8. Besides, the composite z-score in experiment [13] was 0.255 (inactive); in [18], 0.237; in experiment [19] it was 0.0982 (inactive); in the experiment on XIP peptide (Xip251-270), 0.542.

Regarding `COc1ccc(CCNC(=O)[C@@]2(Sc3ccc(C)cc3)CC(=O)N(Cc3ccccc3)[C@@H]2c2ccc(CO)cc2I)cc1`, the z-score in [1] is 1.14; in [2] it was -0.46; in experiment [3] it was -1.78; in [4], -2.05; in experiment [5], 1.17; in experiment [6] it was 0.0695 (inactive). For the same compound, the z-score was -0.861 in [7]; -1.3 in [8]; 1.28 (inactive) in experiment [9]; 0.278 in experiment [10]; -1.92 (inactive) in experiment [11]; -2.26 (inactive) in experiment [12]. Also, the z-score was 0.893 (inactive) in experiment [14], 0.361 (inactive) in experiment [15], -0.0855 (inactive) in [16] and -1.5 in experiment [17]. The composite z-score was 0.341 (inactive) in experiment [13], 0.0623 in experiment [18], -0.281 (inactive) in [19] and -0.0462 in the experiment with XIP peptide (Xip251-270).

Consider `CCCCCCC#C[Si](O[C@H](c1ccccc1)c1cn(Cc2ccccc2)nn1)(C(C)C)C(C)C`, for which the z-score in experiment [1] was 0.28; in [2] it was -0.316; in experiment [3], 0.163; in experiment [4], 0.0412; in [5] it was 6.57; in experiment [6], 2.09 (inactive). For the same compound, the z-score in experiment [7] was 0.548; in experiment [8], -0.198; in experiment [9] it was 4.71 (inactive); in [10] it was 2.52; in [11] it was -0.382 (inactive); in [12], 2.12 (inactive). Further, the z-score was -0.486 (inactive) in experiment [14], 2.12 (inactive) in experiment [15], 1.36 (inactive) in experiment [16] and 2.68 in experiment [17]. Moreover, the composite z-score in experiment [13] was 0.337 (inactive); in experiment [18], -0.0368; in experiment [19], 0.663 (inactive); with XIP peptide (Xip251-270), -0.15.

Turning to `COC(=O)C(CC#Cc1ccc2c(c1)[C@]1(C(=O)N2)[C@H](C(=O)O)[C@H]2C(=O)O[C@H](c3ccccc3)[C@H](c3ccccc3)N2[C@@H]1c1ccc(OCCO)cc1)C(=O)OC`, the z-score is 0.313 in experiment [1]; 1.27 in experiment [2]; -2.5 in [3]; -3.54 in experiment [4]; -0.532 in [5]; 0.587 (inactive) in experiment [6]. The z-score is -0.746 in experiment [7]; 0.171 in experiment [8]; 0.7 (inactive) in experiment [9]; 0.821 in experiment [10]; -0.842 (inactive) in experiment [11]; 1.22 (inactive) in [12]. Also, the z-score was 0.338 (inactive) in experiment [14], 1.6 (inactive) in [15], 1.72 (inactive) in experiment [16] and -2.37 in experiment [17]. In addition, the composite z-score in experiment [13] is -15.4 (active); in experiment [18] it was -0.207; in [19] it was 1.68 (inactive); in the experiment with XIP peptide (Xip251-270), 0.836.

For the compound `CC(C)C[C@@H]1NC(=O)[C@@H]2C[C@H](C(=O)NCCCCCNC(=O)CS)[C@H](c3cccc(OCCO)c3)N2C1=O`, the z-score is 1.28 in experiment [1]; -0.646 in experiment [2]; -1 in experiment [3]; 0.134 in experiment [4]; 0.236 in experiment [5]; 0.321 (inactive) in experiment [6]. The z-score in experiment [7] is 0.14; in [8] it was 0.072; in experiment [9] it was 0.621 (inactive); in [10], 0.474; in [11], -0.928 (inactive); in experiment [12] it was 1.47 (inactive). Also, the z-score in experiment [14] was -1.14 (inactive); in [15], 0.186 (inactive); in experiment [16] it was -0.115 (inactive); in [17], 0.673. Moreover, the composite z-score in experiment [13] is -0.168 (inactive); in experiment [18], -0.0351; in experiment [19], 1.58 (inactive); in the experiment with XIP peptide (Xip251-270), 0.785.

For the compound `COCCOC(=O)N1C(=O)[C@@]2(c3cc(C#CCCO)ccc31)[C@H](c1ccccc1OCCO)N1[C@H](c3ccccc3)[C@H](c3ccccc3)OC(=O)[C@H]1[C@@H]2C(=O)NC[C@H](O)c1ccccc1`, the z-score in [1] is 0.915; in experiment [2], -0.527; in experiment [3], -0.377; in experiment [4], -1.11; in [5] it was 0.278; in [6] it was 1.96 (inactive). The z-score is -0.73 in [7]; -1.3 in [8]; 1.56 (inactive) in [9]; 1.43 in experiment [10]; -0.769 (inactive) in experiment [11]; 0.716 (inactive) in experiment [12]. The z-score in [14] was -0.404 (inactive); in [15], 2.24 (inactive); in experiment [16], 2.23 (inactive); in experiment [17] it was 0.433. Further, the composite z-score was -0.375 (inactive) in [13], -0.0446 in [18], 0.533 (inactive) in experiment [19] and 0.705 in the experiment with XIP peptide (Xip251-270).

With `O=C1O[C@@H](c2ccccc2)[C@@H](c2ccccc2)N2[C@@H](c3ccc(OCCO)cc3)[C@]3(C(=O)Nc4ccc(C#CC5(O)CCCCCC5)cc43)[C@@H](C(=O)NC[C@H](O)c3ccccc3)[C@H]12`, the z-score in experiment [1] was 1.71; in [2] it was 0.394; in experiment [3], -0.987; in experiment [4], 0.208; in experiment [5], -1.7; in [6], 0.548 (inactive). Also, the z-score in experiment [7] was -0.535; in experiment [8], -0.197; in experiment [9], 0.883 (inactive); in experiment [10], 0.18; in [11] it was 0.842 (inactive); in experiment [12] it was 0.786 (inactive). Further, the z-score was 2.1 (inactive) in [14], 1.06 (inactive) in [15], 1.12 (inactive) in experiment [16] and 0.966 in experiment [17]. Moreover, the composite z-score in experiment [13] was 0.935 (inactive); in experiment [18] it was -0.304; in [19], 0.673 (inactive); with XIP peptide (Xip251-270) it was 0.819.

For the compound `CC(C)C[C@@H]1NC(=O)[C@@]23C(=O)N[C@@H](Cc4ccccc4)C2[C@H](C)[C@@]2(C)O[C@H]2C3/C=C/CC/C=C/CNC(=O)[C@@H](C)NC1=O` (stereo not given in full), the z-score in experiment [1] was 1.98; in experiment [2] it was -0.309; in experiment [3], 0.827; in experiment [4], -0.386; in [5] it was 1.82; in [6] it was 0.918 (inactive). The z-score is -0.205 in experiment [7]; 2.11 in [8]; -0.613 (inactive) in [9]; -0.589 in [10]; -1.92 (inactive) in experiment [11]; 0.603 (inactive) in [12]. In addition, the z-score was -0.209 (inactive) in experiment [14], 2.5 (inactive) in experiment [15], 1.34 (inactive) in experiment [16] and 0.866 in experiment [17]. For the same compound, the composite z-score in experiment [13] is 0.596 (inactive); in [18] it was -0.227; in experiment [19], -0.804 (inactive); with XIP peptide (Xip251-270), -0.0387.

Values taken from PubChem BioAssay.
